In PubChem BioAssay (EPA / NIEHS) one finds AC50 and outcome data, which are given here for 5 molecules.

Active and inactive are the calls of the source. The calls were made as follows: active = hit-call score of the fitted dose curve at least 0.9, where 1 is the maximum; inactive = score below 0.9.

Read-out in test [1]: Macrophage colony-stimulating factor (MCSF), CSF1 (gene 1435)
Kind of test: BSK_hDFCGF_MCSF: BioMAP Diversity Plus: hDFCGF Assay for Macrophage colony-stimulating factor (MCSF) Biomarker Activity (AID 2283060). Conditions: primary human foreskin fibroblasts; actives raise or lower the signal. In a few lines: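 Primary human foreskin fibroblasts dosed with chemical; 24 h later, M-CSF quantified by ELISA; curves fitted in both directions vs DMSO negative control.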

Test [2] in a line: BSK_hDFCGF_SRB: Viability Assessment in the BioMAP Diversity Plus: hDFCGF Assay (AID 2283061).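 Also: cells exposed to compound for 24 h before the read.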 To be noted: primary human foreskin fibroblasts. In a few lines:
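Readout is SRB absorbance at 560 nm, reflecting total protein in parallel cultures of human foreskin fibroblasts harvested 24 h after chemical dosing. Activity was fitted bidirectionally relative to DMSO.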

Read-out in test [3]: TIMP metallopeptidase inhibitor 1 (TIMP1), TIMP1 (gene 7076)
Kind of test: BSK_hDFCGF_TIMP1: BioMAP Diversity Plus: hDFCGF Assay for TIMP metallopeptidase inhibitor 1 (TIMP1) Biomarker Activity (AID 2283062). Conditions: primary human foreskin fibroblasts; actives raise or lower the signal. Summed up: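 Human skin fibroblasts (primary), hDFCGF system; compound exposure 24 h; TIMP-1 by ELISA; bidirectional fit vs DMSO negative control; overt cytotoxicity by SRB in parallel wells.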

Read-out in test [4]: Monokine induced gamma interferon (MIG), CXCL9 (gene 4283)
As to the kind of experiment: BSK_hDFCGF_MIG: BioMAP Diversity Plus: hDFCGF Assay for Monokine induced gamma interferon (MIG) Biomarker Activity (AID 2283063). To be noted: primary human foreskin fibroblasts; actives raise or lower the signal. Summed up: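 Chemicals were added to primary human foreskin fibroblast cultures, which were sampled 24 h later. MIG levels were then quantified by ELISA and responses fitted in both directions relative to DMSO.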

Read-out in test [5]: Matrix Metallopeptidase 1 (MMP1), MMP1 (gene 4312)
Kind of test: BSK_hDFCGF_MMP1: BioMAP Diversity Plus: hDFCGF Assay for Matrix Metallopeptidase 1 (MMP1) Biomarker Activity (AID 2283064). Conditions: primary human foreskin fibroblasts; actives raise or lower the signal. Summed up:
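Human foreskin fibroblasts exposed to chemical for 24 h; MMP1 detected by ELISA, with DMSO as baseline for bidirectional fitting.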

Read-out in test [6]: Vascular cell adhesion molecule 1 (VCAM1), VCAM1 (gene 7412)
As to the kind of experiment: BSK_hDFCGF_VCAM1: BioMAP Diversity Plus: hDFCGF Assay for Vascular cell adhesion molecule 1 (VCAM1) Biomarker Activity (AID 2283065).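 As to AC50: VCAM-1 protein level quantified by ELISA after 24 h chemical exposure.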 To be noted: primary human foreskin fibroblasts; actives raise or lower the signal. In a few lines:
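Human foreskin fibroblast primary cells, chemical exposure 24 h; VCAM-1 by ELISA; bidirectional fit, DMSO = negative control/baseline.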

Read-out in test [7]: Plasminogen activator inhibitor-1 (PAI1), SERPINE1 (gene 5054)
As to the kind of experiment: BSK_hDFCGF_PAI1: BioMAP Diversity Plus: hDFCGF Assay for Plasminogen activator inhibitor-1 (PAI1) Biomarker Activity (AID 2283066). To be noted: primary human foreskin fibroblasts; actives raise or lower the signal. In a few lines: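 Fibroblasts from human foreskin were treated with test chemical. After 24 h, PAI-1 was measured by ELISA. Activity was fitted in both directions relative to DMSO.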

Read-out in test [8]: Intercellular Adhesion Molecule 1 (ICAM1), ICAM1 (gene 3383)
Kind of test: BSK_KF3CT_ICAM1: BioMAP Diversity Plus: KF3CT Assay for Intercellular Adhesion Molecule 1 (ICAM1) Biomarker Activity (AID 2283067). Conditions: primary human keratinocytes with fibroblasts; actives raise or lower the signal. Summed up:
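ICAM-1 levels are measured by ELISA 24 h after dosing a primary human co-culture of keratinocytes and foreskin fibroblasts. Activity in either direction is fitted relative to DMSO vehicle.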

Read-out in test [9]: Interferon-gamma inducible Protein 10 (IP10), CXCL10 (gene 3627)
Kind of test: BSK_KF3CT_IP10: BioMAP Diversity Plus: KF3CT Assay for Interferon-gamma inducible Protein 10 (IP10) Biomarker Activity (AID 2283068). Conditions: primary human keratinocytes with fibroblasts; actives raise or lower the signal. Summed up:
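ELISA read-out of IP-10 after 24 h chemical dosing of human skin primary co-culture (keratinocytes, foreskin fibroblasts). Gain or loss of signal relative to DMSO, bidirectional curve fit.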

The nature of test [10]: BSK_KF3CT_SRB: Viability Assessment in the BioMAP Diversity Plus: KF3CT Assay (AID 2283069).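 Also: read 24 h after compound addition; fitted for both signal gain and loss against DMSO baseline.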 Conditions: primary human keratinocytes with fibroblasts. In a few lines:
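Overt cytotoxicity is assessed as total protein by sulforhodamine B staining in parallel human skin co-cultures at 24 h after dosing. DMSO serves as negative control and baseline.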

Read-out in test [11]: Interleukin-1 alpha (IL1a), IL1A (gene 3552)
As to the kind of experiment: BSK_KF3CT_IL1a: BioMAP Diversity Plus: KF3CT Assay for Interleukin-1 alpha (IL1a) Biomarker Activity (AID 2283070). Conditions: primary human keratinocytes with fibroblasts; actives raise or lower the signal. Summed up:
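Readout is IL-1a level by ELISA, compared bidirectionally with DMSO as baseline. Cells: human keratinocytes co-cultured with foreskin fibroblasts, harvested 24 h post-dose.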

Read-out in test [12]: TIMP metallopeptidase inhibitor 2 (TIMP2), TIMP2 (gene 7077)
As to the kind of experiment: BSK_KF3CT_TIMP2: BioMAP Diversity Plus: KF3CT Assay for TIMP metallopeptidase inhibitor 2 (TIMP2) Biomarker Activity (AID 2283071). Conditions: primary human keratinocytes with fibroblasts; actives raise or lower the signal. In a few lines: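 Chemicals were dosed onto human skin primary co-cultures of keratinocytes and foreskin fibroblasts, and TIMP-2 was measured by ELISA after 24 hours. Activity in either direction was fitted relative to DMSO.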

Read-out in test [13]: Transforming growth factor beta 1 (TGFb1), TGFB1 (gene 7040)
Kind of test: BSK_KF3CT_TGFb1: BioMAP Diversity Plus: KF3CT Assay for Transforming growth factor beta 1 (TGFb1) Biomarker Activity (AID 2283072). Conditions: primary human keratinocytes with fibroblasts; actives raise or lower the signal. Summed up:
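KF3CT co-culture (keratinocytes + fibroblasts), 24 h exposure → TGF-b1 ELISA → bidirectional fit, DMSO = baseline. Parallel SRB total-protein staining (0.1% SRB, 10% TCA fixation, 560 nm) for cytotoxicity.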

Read-out in test [14]: C-C motif chemokine 2 (Homo sapiens) (UniProt P13500)
As to the kind of experiment: BSK_KF3CT_MCP1: BioMAP Diversity Plus: KF3CT Assay for Monocyte Chemoattractant Protein 1 (MCP1/CCL2) Biomarker Activity (AID 2283073). To be noted: primary human keratinocytes with fibroblasts; actives raise or lower the signal. In a few lines:
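ELISA readout of MCP-1 after 24 h chemical dosing of a human skin primary co-culture of keratinocytes and foreskin fibroblasts. Activity was fitted in both directions against DMSO.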

Read-out in test [15]: urokinase plasminogen activator (uPA), PLAU (gene 5328)
Kind of test: BSK_KF3CT_uPA: BioMAP Diversity Plus: KF3CT Assay for urokinase plasminogen activator (uPA) Biomarker Activity (AID 2283075). Conditions: primary human keratinocytes with fibroblasts; actives raise or lower the signal. In a few lines:
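Values derive from bidirectional fitting against DMSO controls. Keratinocyte/foreskin fibroblast co-cultures received chemical; 24 h later uPA was detected by ELISA, with SRB total-protein staining in parallel wells for overt cytotoxicity.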

Read-out in another test: CD40, CD40 (gene 958)
Kind of test: BSK_LPS_CD40: BioMAP Diversity Plus: LPS Assay for CD40 Biomarker Activity (AID 2283076). To be noted: primary human HUVEC with PBMC; actives raise or lower the signal. In a few lines:
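Cells were dosed, incubated 24 h, then assayed for CD40 by ELISA. Gain or loss of signal was analysed relative to DMSO controls. The culture paired human umbilical vein endothelium with peripheral blood mononuclear cells.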

Read-out in test [16]: E-selectin (Homo sapiens) (UniProt P16581)
As to the kind of experiment: BSK_LPS_Eselectin: BioMAP Diversity Plus: LPS Assay for Eselectin Biomarker Activity (AID 2283077). Conditions: primary human HUVEC with PBMC; actives raise or lower the signal. Summed up:
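Primary human vascular co-culture (endothelium plus PBMC) was dosed with chemical, then E-selectin quantified by ELISA at 24 h. Endpoint values derive from bidirectional curve fitting relative to DMSO.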

Read-out in test [17]: Interleukin-8 (IL8), CXCL8 (gene 3576)
As to the kind of experiment: BSK_LPS_IL8: BioMAP Diversity Plus: LPS Assay for Interleukin-8 (IL8) Biomarker Activity (AID 2283078). To be noted: primary human HUVEC with PBMC; actives raise or lower the signal. In a few lines: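 Readout is IL-8 by ELISA, taken 24 h after compounds were added to LPS-stimulated endothelial/PBMC co-cultures. Both increases and decreases relative to DMSO control were scored through bidirectional fitting.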

Test [18] is described as follows: BSK_LPS_SRB: Viability Assessment in the BioMAP Diversity Plus: LPS Assay (AID 2283079).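 Also: total protein by sulforhodamine B absorbance as a cytotoxicity measure; measured one day after compound addition; fitted in both directions against DMSO so loss or gain of signal counts.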 Conditions: primary human HUVEC with PBMC. In a few lines: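 Readout is SRB absorbance at 560 nm (0.1% stain, TCA-fixed parallel cultures) as a total-protein cytotoxicity measure. Cells: primary human umbilical vein endothelium plus peripheral blood mononuclear cells, 24 h after chemical exposure; DMSO served as baseline.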

Sequence of E-selectin (Homo sapiens) (P16581 whole entry, looked up): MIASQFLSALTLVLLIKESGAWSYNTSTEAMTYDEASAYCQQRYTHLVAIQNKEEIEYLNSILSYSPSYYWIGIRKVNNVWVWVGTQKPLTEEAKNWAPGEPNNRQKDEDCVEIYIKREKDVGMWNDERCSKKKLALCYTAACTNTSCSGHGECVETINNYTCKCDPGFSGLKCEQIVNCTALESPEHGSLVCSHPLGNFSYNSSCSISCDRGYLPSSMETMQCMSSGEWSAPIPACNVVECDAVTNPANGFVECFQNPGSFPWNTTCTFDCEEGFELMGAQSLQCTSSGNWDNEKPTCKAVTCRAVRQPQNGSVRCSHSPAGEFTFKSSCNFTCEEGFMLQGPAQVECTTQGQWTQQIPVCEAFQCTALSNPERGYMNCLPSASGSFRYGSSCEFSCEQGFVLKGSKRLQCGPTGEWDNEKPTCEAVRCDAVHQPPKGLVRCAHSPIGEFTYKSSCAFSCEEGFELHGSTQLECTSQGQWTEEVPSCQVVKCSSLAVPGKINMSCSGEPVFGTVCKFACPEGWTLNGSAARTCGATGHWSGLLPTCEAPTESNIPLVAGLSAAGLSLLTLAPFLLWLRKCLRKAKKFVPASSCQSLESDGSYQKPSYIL

As a reminder, the AC50 is the midpoint of the concentration-response curve, whichever way the signal moves. Regarding `CN(C)c1ccc(C(=C2C=CC(=[N+](C)C)C=C2)c2ccccc2)cc1`, the AC50 in test [1] is 0.0319 µM (active); in test [2], 0.0082 µM (active); in [3], 0.0082 µM (active); in [4], 0.0509 µM (active); in test [5], 0.765 µM (active); in test [6], 0.0134 µM (active). Besides, the half-maximal activity concentration (AC50) was 18.5 nM (active) in [7]; 0.516 µM (active) in [8]; 0.39 µM (active) in test [9]; 318 nM (active) in [10]; 0.359 µM (active) in test [11]; 795 nM (active) in test [12]. For the same molecule, the half-maximal activity concentration (AC50) in test [13] is 194 nM (active); in test [14] it was 699 nM (active); in [15] it was 465 nM (active); with CD40, CD40 (gene 958), 0.0133 µM (active); in test [16], 0.0082 µM (active); in [18], 0.149 µM (active). For the same molecule, in test [17], the outcome was inactive.

As to `CCOC(=O)CN[C@@H](C(=O)N1CC[C@H]1C(=O)NCc1ccc(/C(N)=N/O)cc1)C1CCCCC1`, the outcome in [1], in test [2], in [3], in test [4], in test [5] and in test [6] was inactive. The outcome in [7], in test [8], in test [9], in test [10], in test [11] and in test [12] was inactive. Moreover, the outcome is “inactive” in test [13]; “inactive” in test [14]; “inactive” in [15]; “inactive” with CD40, CD40 (gene 958); “inactive” in test [16]; “inactive” in test [17]. In [18], the outcome was inactive.

As to `COC1=CC(=O)C[C@@H](C)[C@]12Oc1c(Cl)c(OC)cc(OC)c1C2=O`, the result in test [1], in test [2], in [3], in [4], in test [5] and in test [6] was inactive. The outcome in test [8], in test [9], in test [10], in [12], in [13] and in test [15] was inactive. For the same molecule, the outcome was “inactive” in the test with CD40, CD40 (gene 958); “inactive” in test [16]; “inactive” in test [17]; “inactive” in [18]. Moreover, the figures for the AC50 in [7], in test [11] and in test [14] were 497 nM (active), 1.98 µM (active) and 119 nM (active), respectively.

With `O=C1c2ccc(O)c(O)c2C(=O)c2c(O)ccc(O)c21`, the result in [1], in [2], in test [3], in test [4], in test [5] and in test [6] was inactive. Also, the outcome in test [7], in [8], in test [9], in test [10], in test [11] and in test [12] was inactive. Also, the outcome in test [13] is “inactive”; in test [14] it was “inactive”; in [15], “inactive”; with CD40, CD40 (gene 958), “inactive”; in test [16], “inactive”; in test [17], “inactive”. Besides, the result in test [18] was inactive.

Turning to `CC(C)(C)c1ccc(O)c(O)c1`, the concentration at half-maximal activity (AC50) in test [1] was 31.1 µM (active); in test [2], 31.8 µM (active); in test [3] it was 31.6 µM (active); in test [4], 31.2 µM (active); in [5], 30.6 µM (active); in test [6] it was 15.5 µM (active). Further, the concentration at half-maximal activity (AC50) was 5.79 µM (active) in [8]; 33.8 µM (active) in test [9]; 13 µM (active) in [11]; 20 µM (active) with CD40, CD40 (gene 958); 33.4 µM (active) in test [16]; 30.6 µM (active) in [17]. For the same molecule, the AC50 in test [18] was 31.4 µM (active). For the same molecule, the outcome in test [7], in test [10], in [12], in test [13], in test [14] and in [15] was inactive.
